In PubChem BioAssay AID1159580 (chemical genetic matrix, 2015):
Among all 5,500 compounds or so, about 2,000 (36%) were called active. Inconclusive results (about 18%) are left out. Rule as the data show it: active = normalized growth mostly below about 0.91 (no sharp cut-off); inconclusive = no clear call, values can overlap the other calls; inactive = mostly above about 0.92. The list shows a part of the results.

Assay: chemical genetic growth profiling, strain panel (AID 1159580);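 also: tested at 20 µM; growth read once vehicle control cultures reached saturation at 30 °C; 1 = growth at the plate median or of vehicle wells; lower values mean less growth of the strain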
Conditions: growth OD

Measured: normalized growth

CC(=O)OCC(=O)[C@@]1(O)CCC2C3CCC4=CC(=O)CC[C@]4(C)[C@@]3(F)[C@@H](O)C[C@@]21C (stereo partly specified)
inactive: S. cerevisiae deletion strains, locus YJR066W, strain TOR1, hits give low values 0.939 | S. cerevisiae deletion strains, locus YKL009W, strain mrt4, hits give low values 0.973 | S. cerevisiae deletion strains, locus YKL068W, hits give low values 1.01 | S. cerevisiae deletion strains, locus YKL085W, strain MDH1 (second series), hits give low values 1.01 | S. cerevisiae deletion strains, locus YKL085W, strain MDH1, hits give low values 1.01 | S. cerevisiae deletion strains, locus YKL160W, strain elf1, hits give low values 1.03 | S. cerevisiae deletion strains, locus YKL190W, strain CNB1, hits give low values 1 | S. cerevisiae deletion strains, locus YKR001C, strain vps1, hits give low values 0.987 | S. cerevisiae deletion strains, locus YKR026C, strain gcn3, hits give low values 1.02 | S. cerevisiae deletion strains, locus YKR091W, strain srl3, hits give low values 1 | S. cerevisiae deletion strains, locus YLL001W, strain dnm1, hits give low values 1.03 | S. cerevisiae deletion strains, locus YLL026W, hits give low values 1.01 | S. cerevisiae deletion strains, locus YLL041C, strain sdh2, hits give low values 1.01 | S. cerevisiae deletion strains, locus YLR027C, strain aat2, hits give low values 1.02 | S. cerevisiae deletion strains, locus YLR039C, strain RIC1, hits give low values 1.04 | S. cerevisiae deletion strains, locus YLR058C, strain SHM2, hits give low values 1.01 | S. cerevisiae deletion strains, locus YLR102C, strain apc9, hits give low values 1.01 | S. cerevisiae deletion strains, locus YLR113W, strain HOG1, hits give low values 0.992 | S. cerevisiae deletion strains, locus YLR221C, strain rsa3, hits give low values 1.02 | S. cerevisiae deletion strains, locus YLR258W, strain gsy2, hits give low values 1.01 | S. cerevisiae deletion strains, locus YLR262C, strain YPT6 (second series), hits give low values 1.03 | S. cerevisiae deletion strains, locus YLR262C, strain YPT6, hits give low values 1.01 | S. cerevisiae deletion strains, locus YLR268W, strain sec22, hits give low values 0.985 | S. cerevisiae deletion strains, locus YLR320W, strain mms22, hits give low values 1.05 | S. cerevisiae deletion strains, locus YLR330W, strain CHS5, hits give low values 1.01 | S. cerevisiae deletion strains, locus YLR342W, strain FKS1 (second series), hits give low values 1.02 | S. cerevisiae deletion strains, locus YLR342W, strain FKS1, hits give low values 1.01 | S. cerevisiae deletion strains, locus YLR357W, strain rsc2, hits give low values 1.01 | S. cerevisiae deletion strains, locus YLR370C, strain arc18, hits give low values 1.02 | S. cerevisiae deletion strains, locus YLR371W, strain rom2, hits give low values 1 | S. cerevisiae deletion strains, locus YLR384C, strain iki3, hits give low values 1.02 | S. cerevisiae deletion strains, locus YLR418C, strain cdc73, hits give low values 1.01 | S. cerevisiae deletion strains, locus YML016C, strain PPZ1, hits give low values 1 | S. cerevisiae deletion strains, locus YML032C, strain rad52, hits give low values 0.992 | S. cerevisiae deletion strains, locus YML120C, strain ndi1, hits give low values 1.03 | S. cerevisiae deletion strains, locus YML124C, strain tub3, hits give low values 1.01 | S. cerevisiae deletion strains, locus YMR058W, strain fet3, hits give low values 1.02 | S. cerevisiae deletion strains, locus YMR078C, strain ctf18, hits give low values 1.01 | S. cerevisiae deletion strains, locus YMR125W, strain sto1, hits give low values 1.01 | S. cerevisiae deletion strains, locus YMR129W, hits give low values 1.01 | S. cerevisiae deletion strains, locus YMR205C, strain PFK2, hits give low values 1.02 | S. cerevisiae deletion strains, locus YMR223W, strain ubp8, hits give low values 1.03 | S. cerevisiae deletion strains, locus YMR231W, strain pep5, hits give low values 1.01 | S. cerevisiae deletion strains, locus YMR307W, strain GAS1, hits give low values 1.01 | S. cerevisiae deletion strains, locus YNL067W, strain RPL9B, hits give low values 0.998 | S. cerevisiae deletion strains, locus YNL071W, strain lat1, hits give low values 1.02 | S. cerevisiae deletion strains, locus YNL128W, strain TEP1, hits give low values 1.02 | S. cerevisiae deletion strains, locus YNL153C, strain GIM3, hits give low values 1.01 | S. cerevisiae deletion strains, locus YNL183C, strain NPR1, hits give low values 0.957 | S. cerevisiae deletion strains, locus YNL209W, strain ssb2, hits give low values 1.01 | S. cerevisiae deletion strains, locus YNL233W, strain BNI4, hits give low values 1 | S. cerevisiae deletion strains, locus YNL248C, strain rpa49, hits give low values 1.02 | S. cerevisiae deletion strains, locus YNL271C, strain bni1, hits give low values 1.01 | S. cerevisiae deletion strains, locus YNL298W, strain CLA4, hits give low values 0.986 | S. cerevisiae deletion strains, locus YNL307C, strain MCK1, hits give low values 1.02 | S. cerevisiae deletion strains, locus YNL322C, strain KRE1 (second series), hits give low values 1.02 | S. cerevisiae deletion strains, locus YNR049C, strain mso1, hits give low values 1.01 | S. cerevisiae deletion strains, locus YNR052C, strain pop2, hits give low values 1 | S. cerevisiae deletion strains, locus YOL012C, strain htz1 0.967 | S. cerevisiae deletion strains, locus YOL147C, strain pex11, hits give low values 1 | S. cerevisiae deletion strains, locus YOR001W, strain rrp6, hits give low values 1 | S. cerevisiae deletion strains, locus YOR061W, strain CKA2, hits give low values 1.01 | S. cerevisiae deletion strains, locus YOR069W, strain VPS5, hits give low values 1.01 | S. cerevisiae deletion strains, locus YOR070C, strain gyp1, hits give low values 1.03 | S. cerevisiae deletion strains, locus YOR080W, strain dia2, hits give low values 1.01 | S. cerevisiae deletion strains, locus YOR083W, strain WHI5, hits give low values 1.03 | S. cerevisiae deletion strains, locus YOR106W, strain vam3, hits give low values 1.03 | S. cerevisiae deletion strains, locus YOR136W, strain idh2, hits give low values 0.989 | S. cerevisiae deletion strains, locus YOR144C, strain elg1, hits give low values 1 | S. cerevisiae deletion strains, locus YOR184W, strain ser1, hits give low values 0.997 | S. cerevisiae deletion strains, locus YOR231W, strain MKK1, hits give low values 1 | S. cerevisiae deletion strains, locus YOR265W, strain rbl2, hits give low values 1.02 | S. cerevisiae deletion strains, locus YOR270C, strain vph1, hits give low values 1.03 | S. cerevisiae deletion strains, locus YOR290C, strain snf2, hits give low values 0.997 | S. cerevisiae deletion strains, locus YOR316C, strain cot1, hits give low values 1.01 | S. cerevisiae deletion strains, locus YPL051W, strain arl3, hits give low values 1.04 | S. cerevisiae deletion strains, locus YPL078C, strain atp4, hits give low values 1.02 | S. cerevisiae deletion strains, locus YPL106C, strain sse1, hits give low values 1.02 | S. cerevisiae deletion strains, locus YPL240C, strain hsp82, hits give low values 0.994 | S. cerevisiae deletion strains, locus YPL256C, strain CLN2, hits give low values 1 | S. cerevisiae deletion strains, locus YPR119W, strain clb2, hits give low values 0.997 | S. cerevisiae deletion strains, locus YPR141C, strain kar3, hits give low values 1 | S. cerevisiae deletion strains, locus YPR163C, strain tif3, hits give low values 1 | S. cerevisiae deletion strains, locus YPR167C, strain met16, hits give low values 0.999 | S. cerevisiae deletion strains, strain wtn01, hits give low values 0.995 | S. cerevisiae strains, strain wild type, hits give low values 1.01
